# According to PubChem BioAssay (NCATS):
# Inconclusive results are not listed. Where a call stands in place of a potency, no number is given. Calls of active or inactive are those of the source. Unless noted, calls follow the shape of the dose curve; as a rule, active = well fitted curve in the direction sought with a large enough effect; inconclusive = small, poorly fitted or top-dose-only effect, or another doubt; inactive = no such curve, though single readings can be large; an effect the other way counts as inactive or inconclusive.
# Legend:
# [1] = qHTS to identify inhibitors of the type 1 interferon - major histocompatibility complex class I in skeletal muscle: primary screen against the NCATS Mechanism Interrogation Plate v5.0 (MIPE) Libary (AID 1347411); also: nearly all actives have a fitted effect of over 65% in size; also: potency is read from the fitted curve at half-maximal effect
# Outline: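 Luminescence from HiBiT-tagged endogenous HLA-B*08:01 served as the MHC class I read-out. CRISPR-engineered C25cl48 human myoblasts received 4.0 ng/ml IFN-beta plus compound for 24 hrs, with an 11-point, 1:3 series topping at 46 uM final.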
# [2] = biological target: Calcium and integrin-binding protein 1 (Homo sapiens) (UniProt Q99828); assay: Primary qHTS for Identification of Calcium Integrin Binding Protein 1 (CIB1) Competitor (AID 1508620);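 also: GST tagged CIB1 binding a fluorescein labelled alphaIIb integrin peptide tracer; top concentration of the series differs between compounds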
# Calcium and integrin-binding protein 1 (Homo sapiens), sequence (Q99828 whole entry, looked up): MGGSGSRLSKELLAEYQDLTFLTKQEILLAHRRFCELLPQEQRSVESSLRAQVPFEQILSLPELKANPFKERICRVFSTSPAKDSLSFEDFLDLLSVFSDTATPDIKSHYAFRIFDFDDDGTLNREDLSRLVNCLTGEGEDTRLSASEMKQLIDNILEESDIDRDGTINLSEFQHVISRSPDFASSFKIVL
# Outline: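 Fluorescence polarization competition: GST-tagged CIB1 (1 uM final) preincubated with compound 15 min at room temperature, then FITC-labelled alphaIIb peptide (100 nM final) added. After 15 min at room temperature, polarization read at Ex 480/Em 540.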
# [3] = biological target: Cytochrome P450 2D6 (Homo sapiens) (UniProt P10635); assay: Cytochrome P450 family 2 subfamily D member 6 (CYP2D6) small molecule antagonists: luciferase biochemical (cell-free) qHTS assay (AID 1645840; active = well fitted curve in the direction sought with a large enough effect in the repeat runs; an effect the other way counts as inactive or inconclusive; also: nearly all actives have a fitted effect of over 55% in size; also: potency is read from the fitted curve at half-maximal effect)
# Cytochrome P450 2D6 (Homo sapiens), sequence (P10635 whole entry, looked up): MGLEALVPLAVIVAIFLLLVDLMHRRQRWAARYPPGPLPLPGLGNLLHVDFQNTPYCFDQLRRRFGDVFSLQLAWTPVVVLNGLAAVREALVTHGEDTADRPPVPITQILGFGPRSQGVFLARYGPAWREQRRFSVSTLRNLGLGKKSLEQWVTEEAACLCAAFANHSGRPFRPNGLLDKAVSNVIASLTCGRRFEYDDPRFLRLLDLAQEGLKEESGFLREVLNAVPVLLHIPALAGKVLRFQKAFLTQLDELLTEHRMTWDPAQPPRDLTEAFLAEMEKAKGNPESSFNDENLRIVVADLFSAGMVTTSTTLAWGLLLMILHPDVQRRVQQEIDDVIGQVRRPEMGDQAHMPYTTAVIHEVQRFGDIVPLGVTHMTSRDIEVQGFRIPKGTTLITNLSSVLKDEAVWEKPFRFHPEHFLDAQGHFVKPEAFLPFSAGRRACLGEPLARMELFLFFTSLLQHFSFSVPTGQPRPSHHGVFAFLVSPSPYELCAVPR
# Outline: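 P450-Glo luminescent screen: recombinant CYP2D6 enzyme–proluciferin substrate mix preincubated with compound 10 min at room temperature, then NADPH regeneration added for 1 h at room temperature. Detection reagent added for 20 min; luciferin light read as relative luminescence units.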
# [4] = biological target: Cytochrome P450 2C9 (Homo sapiens) (UniProt P11712); assay: Cytochrome P450 family 2 subfamily C member 9 (CYP2C9) small molecule antagonists: luciferase biochemical (cell-free) qHTS assay (AID 1645842; active = well fitted curve in the direction sought with a large enough effect in the repeat runs; an effect the other way counts as inactive or inconclusive; also: nearly all actives have a fitted effect of over 55% in size; also: potency is read from the fitted curve at half-maximal effect)
# Cytochrome P450 2C9 (Homo sapiens), sequence (P11712 whole entry, looked up): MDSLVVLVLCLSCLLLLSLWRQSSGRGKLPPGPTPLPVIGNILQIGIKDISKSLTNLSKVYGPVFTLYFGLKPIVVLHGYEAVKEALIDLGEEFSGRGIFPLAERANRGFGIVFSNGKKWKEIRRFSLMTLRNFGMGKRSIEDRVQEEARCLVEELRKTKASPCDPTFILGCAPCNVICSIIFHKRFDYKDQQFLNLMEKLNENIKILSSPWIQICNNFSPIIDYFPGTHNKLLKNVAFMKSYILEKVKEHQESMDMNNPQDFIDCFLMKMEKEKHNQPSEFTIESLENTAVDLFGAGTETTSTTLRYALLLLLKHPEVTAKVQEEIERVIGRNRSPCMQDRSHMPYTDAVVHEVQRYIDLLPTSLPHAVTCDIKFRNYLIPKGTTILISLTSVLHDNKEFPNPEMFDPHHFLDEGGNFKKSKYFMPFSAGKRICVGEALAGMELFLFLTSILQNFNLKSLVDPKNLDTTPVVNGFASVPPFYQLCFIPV
# Outline: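 Luminescence, after 20 min with luciferin detection reagent, reflected CYP2C9 turnover during a 1 h NADPH-driven reaction at 37C. Enzyme-substrate mix contained 0.4% bovine serum albumin and was preincubated with compound 10 min at room temperature.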
# [5] = qHTS to identify inhibitors of the type 1 interferon - major histocompatibility complex class I in skeletal muscle: primary screen against the NCATS LOPAC collection (AID 1347405);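 also: lytic HiBiT luminescence reporting HLA-B protein level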
# Outline: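 Luminescence from HiBiT fused to endogenous HLA-B in CRISPR-engineered human myoblasts served as the read-out. Cells received 4.0 ng/ml IFN-beta plus compound (seven concentrations, 1:4.3 steps, highest 46 uM final) for 24 hrs before lytic detection.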
# [6] = qHTS to identify inhibitors of the type 1 interferon - major histocompatibility complex class I in skeletal muscle: primary screen against the NCATS Pharmaceutical Collection (AID 1347407);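 also: luminescence of HiBiT knocked into endogenous HLA-B as interferon-induced MHC class I level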
# Outline: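 HLA-B HiBiT myoblasts, dexamethasone-free growth medium + 4 ng/ml IFN-b; compounds pinned 1 h after seeding, […] from 46 uM; 24 h, 37 C, 5% CO2; lytic HiBiT detection, 10 min RT, luminescence.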
# [7] = qHTS for inhibitors of adenylyl cyclases using a fission yeast platform: a pilot screen against the NCATS LOPAC library (AID 1347410)
# Outline: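 Read-out: fbp1-GFP fluorescence by laser scanning cytometry (488 nm laser), a gain of signal when AC/cAMP-PKA signalling is inhibited. Strain CHP2027 expressing AC9, GNAS and PDE4D2; compounds at up to 57 µM; 18 h, 30C.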
# [8] = biological target: Protein phosphatase 1D (Homo sapiens) (UniProt O15297); assay: RapidFire Mass Spectrometry qHTS Assay for Modulators of WT P53-Induced Phosphatase 1 (WIP1) (AID 1347424);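 also: amount of dephosphorylated VEPPL-S-QETFS peptide product formed by WIP1; series mostly up to about 63 µM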
# Protein phosphatase 1D (Homo sapiens), sequence (O15297 whole entry, looked up): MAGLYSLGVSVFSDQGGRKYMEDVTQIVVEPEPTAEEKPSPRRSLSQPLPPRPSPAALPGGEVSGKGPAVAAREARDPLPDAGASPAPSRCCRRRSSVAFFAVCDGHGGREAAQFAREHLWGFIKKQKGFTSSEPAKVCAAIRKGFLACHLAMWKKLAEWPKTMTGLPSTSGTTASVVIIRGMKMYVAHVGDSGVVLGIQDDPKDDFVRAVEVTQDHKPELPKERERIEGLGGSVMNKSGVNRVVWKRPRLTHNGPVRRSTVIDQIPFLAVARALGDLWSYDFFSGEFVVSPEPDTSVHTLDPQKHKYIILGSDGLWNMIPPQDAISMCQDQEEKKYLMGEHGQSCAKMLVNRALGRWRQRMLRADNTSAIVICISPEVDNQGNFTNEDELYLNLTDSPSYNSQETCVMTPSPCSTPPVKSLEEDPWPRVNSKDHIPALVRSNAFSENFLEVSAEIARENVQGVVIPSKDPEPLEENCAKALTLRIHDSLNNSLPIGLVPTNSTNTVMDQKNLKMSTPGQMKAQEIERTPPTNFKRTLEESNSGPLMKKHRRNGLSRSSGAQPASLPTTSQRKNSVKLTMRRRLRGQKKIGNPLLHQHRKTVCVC
# Outline: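 10 nM WIP1 preincubated with compounds 1 hr at room temperature in pH 7.5 Tris buffer with 30 mM MgCl2, 1 mM TCEP; 2 uM VEPPL-pS-QETFS phosphopeptide for 5 min, formic acid quench; dephosphorylated product quantified by RapidFire MS against labelled standard.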
# [9] = biological target: Protein phosphatase 1D (Homo sapiens) (UniProt O15297); assay: Rhodamine-PBP qHTS Assay for Modulators of WT P53-Induced Phosphatase 1 (WIP1) (AID 1347425)
# Outline: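 Steps: enzyme with Rh-PBP sensor and compounds, room-temperature incubation of 1 hr, baseline read, addition of VEPPL-pS-QETFS (10 uM final), kinetic fluorescence reads at 525/598 nm. Activity equals final minus baseline signal.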
# [10] = Validation qHTS assay for inhibitors of Activation Induced Cytidine Deaminase (AID): UDG Counterscreen signal (AID 1347427)
# Outline: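 Counterscreen read of UDG activity (2 U/mL, 4/3x) in the FRET deamination format with AID (1 uM, 4/3x), DJC20/DJC23 substrates (250 nM, 4x), 4 h at room temperature. NaOH stop, fluorescence at 560 ex/665 em.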
# [11] = biological target: Single-stranded DNA cytosine deaminase (Homo sapiens) (UniProt Q9GZX7); assay: Validation qHTS assay for inhibitors of Activation Induced Cytidine Deaminase (AID): AID signal (AID 1347429)
# Single-stranded DNA cytosine deaminase (Homo sapiens), sequence (Q9GZX7 whole entry, looked up): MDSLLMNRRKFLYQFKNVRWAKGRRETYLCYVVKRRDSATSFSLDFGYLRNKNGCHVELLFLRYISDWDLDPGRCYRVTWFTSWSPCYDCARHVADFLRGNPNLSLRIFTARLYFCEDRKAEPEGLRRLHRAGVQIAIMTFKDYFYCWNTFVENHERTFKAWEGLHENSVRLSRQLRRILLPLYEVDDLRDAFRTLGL
# Outline: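 Fluorescence at 540 nm excitation and 590 nm emission reports ssDNA cytosine deamination by AID, with UDG in the same well. Compound-treated reactions ran 4 hr at room temperature with DJC20/DJC23 substrate, followed by 30 min NaOH treatment.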
# [12] = Primary qHTS for small molecule stabilizers of the endoplasmic reticulum resident proteome: Secreted ER Calcium Modulated Protein (SERCaMP) assay (AID 1508630)
# Outline: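 GLuc-SERCaMP-expressing SH-SY5Y cells, pretreated 16 h with compound, are challenged with thapsigargin to empty ER calcium stores; after 4 h, coelenterazine is added directly to the medium and luminescence is imaged.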
# [13] = biological target: Cytochrome P450 3A4 (Homo sapiens) (UniProt P08684); assay: Cytochrome P450 family 3 subfamily A member 4 (CYP3A4) small molecule antagonists: luciferase qHTS assay (AID 1645841; active = well fitted curve in the direction sought with a large enough effect in the repeat runs; an effect the other way counts as inactive or inconclusive; also: nearly all actives have a fitted effect of over 45% in size)
# Cytochrome P450 3A4 (Homo sapiens), sequence (P08684 whole entry, looked up): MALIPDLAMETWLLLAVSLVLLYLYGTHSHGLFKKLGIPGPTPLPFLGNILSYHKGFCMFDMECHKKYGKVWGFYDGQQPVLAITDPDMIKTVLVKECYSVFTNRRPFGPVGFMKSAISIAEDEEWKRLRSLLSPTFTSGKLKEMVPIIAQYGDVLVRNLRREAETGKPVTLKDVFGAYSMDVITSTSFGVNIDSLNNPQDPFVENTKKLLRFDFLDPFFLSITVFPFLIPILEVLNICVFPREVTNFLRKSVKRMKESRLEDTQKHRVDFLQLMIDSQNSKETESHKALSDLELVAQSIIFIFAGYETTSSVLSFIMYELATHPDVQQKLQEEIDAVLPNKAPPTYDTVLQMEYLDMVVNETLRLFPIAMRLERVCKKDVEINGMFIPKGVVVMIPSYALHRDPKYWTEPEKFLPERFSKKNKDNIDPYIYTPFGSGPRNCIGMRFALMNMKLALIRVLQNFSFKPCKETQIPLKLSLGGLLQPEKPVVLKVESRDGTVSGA
# Outline: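 P450-Glo CYP3A4 enzyme with proluciferin substrate preincubated 10 min with compound at room temperature, then NADPH regeneration 1 h. Luciferin detection reagent added for 20 min; luminescence recorded. Ketoconazole positive control.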
# [14] = Primary qHTS for inhibitors of La Crosse Virus (LACV) - induced cell death in SH-SY5Y cells (AID 1508616);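 also: top concentration of the series differs between compounds; higher means more rescue of cells from virus-induced death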
# Outline: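 Protection against LACV-induced cell death is scored in SH-SY5Y cells exposed to compounds and virus (0.01 MOI) for 6 days. Data normalized to virus-infected DMSO wells and virus-free DMSO wells.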
# [15] = A High-Content qHTS Against Drug Library for the Identification of Small Molecules that Inhibit DYT1 Early Onset Primary Dystonia-Associated Cell Pathology (AID 1645839; calls by dose curve; also: series mostly up to about 46 µM)
# Outline: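 Flp-In T-REx 293 cells with tetracycline-inducible EGFP-delE hTOR1A (WT EGFP-hTOR1A as reference), 800 cells/well; compound added with tetracycline, 48 h at 37 C. Fixed, permeabilized cells imaged; %pathology (punctate TorsinA) primary, cell count counterscreen.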
structure (smiles),measurement,setting,value
O=C(NCC(=O)N1CC[C@H](NC2CCC(O)(c3ccc(-c4ncccn4)cn3)CC2)C1)c1cccc(C(F)(F)F)c1 (stereo partly drawn),Potency,[1],inactive
same,Potency,[2],inactive
same,Potency,[3],inactive
same,Potency,[4],inactive
OCc1ccccc1O[C@@H]1O[C@H](CO)[C@@H](O)[C@H](O)[C@H]1O,Potency,[1],inactive
same,Potency,[2],inactive
Cc1nn(C)c(COc2ccc(N3CCN(S(=O)(=O)N(C)C)CC3)cc2)c1-c1cccc2c(CCCOc3cccc4ccccc34)c(C(=O)O)n(CCN3CCOCC3)c12,Potency,[1],inactive
same,Potency,[2],inactive
same,Potency,[3],inactive
same,Potency,[4],13.5 µM (active)
CC1=C(/C=C/C(C)=C/C=C/C(C)=C/C=C/C=C(C)/C=C/C=C(C)/C=C/C2=C(C)CCCC2(C)C)C(C)(C)CCC1,Potency,[1],inactive
CCCCC(=O)OCC(=O)[C@]1(O)Cc2c(O)c3c(c(O)c2[C@@H](O[C@H]2C[C@H](NC(=O)C(F)(F)F)[C@H](O)[C@H](C)O2)C1)C(=O)c1c(OC)cccc1C3=O,Potency,[1],10.4 µM (active)
Cc1cc(C)cc(NC(=O)Cc2ccc(OC(C)(C)C(=O)O)cc2)c1,Potency,[1],inactive
same,Potency,[2],inactive
same,Potency,[3],inactive
same,Potency,[4],inactive
NC1CCC(N[C@@H]2C[C@H]2c2ccccc2)CC1 (stereo partly drawn),Potency,[1],inactive
same,Potency,[2],inactive
OC[C@H]1O[C@@H](Oc2cc(O)cc(/C=C/c3ccc(O)cc3)c2)[C@H](O)[C@@H](O)[C@@H]1O,Potency,[1],inactive
same,Potency,[2],inactive
CCOc1cc2ncc(C#N)c(Nc3ccc(OCc4ccccn4)c(Cl)c3)c2cc1NC(=O)/C=C/CN(C)C,Potency,[1],4.66 µM (active)
same,Potency,[2],inactive
Cc1c(-c2ccnn2C)cc(C(=O)NCc2ccc(S(C)(=O)=O)cn2)c(=O)n1-c1cccc(C(F)(F)F)c1,Potency,[1],inactive
same,Potency,[2],inactive
same,Potency,[3],inactive
CO[C@@H]1COCC[C@@H]1N[C@@H]1CC[C@@](C(=O)N2CCc3ncc(C(F)(F)F)cc3C2)(C(C)C)C1,Potency,[1],inactive
same,Potency,[2],inactive
same,Potency,[3],16.9 µM (active)
same,Potency,[4],inactive
CN1C(=O)N[C@@H](Cc2c[nH]c3c(Cl)cccc23)C1=O,Potency,[1],inactive
same,Potency,[2],inactive
CN1CC[C@@H](NC(=O)Nc2ccc(C#N)cc2)C[C@@H]1c1nc2ccccc2[nH]1,Potency,[1],inactive
same,Potency,[2],inactive
C[C@H]1[C@H](C)CC[C@]2(C(=O)O)CC[C@]3(C)C(=CC[C@@H]4[C@@]5(C)C[C@@H](O)[C@H](O)[C@@](C)(CO)[C@@H]5CC[C@]43C)[C@H]12,Potency,[1],inactive
same,Potency,[2],inactive
CC1(C)O[C@@H]2C[C@H]3[C@@H]4CCC5=CC(=O)C=C[C@]5(C)[C@H]4[C@@H](O)C[C@]3(C)[C@]2(C(=O)CO)O1,Potency,[1],inactive
CN1Cc2c(N)cccc2C(c2ccccc2)C1 (stereo not drawn),outcome,[5],inactive
same,outcome,[6],inactive
same,outcome,[7],inactive
same,outcome,[8],inactive
same,outcome,[9],inactive
same,outcome,[10],inactive
same,outcome,[11],inactive
same,Potency,[2],inactive
same,outcome,[12],inactive
same,Potency,[3],7.76 µM (active)
same,Potency,[4],inactive
CCN(c1cc(C#CCN2CCOCC2)cc(C(=O)NCc2c(C)cc(C)[nH]c2=O)c1C)C1CCC(N(C)CCOC)CC1 (stereo not drawn),Potency,[1],inactive
same,Potency,[2],inactive
O=C(c1ccc(NS(=O)(=O)c2cccc3cccnc23)cc1)N1CCN(CC2CC2)CC1,Potency,[1],inactive
same,Potency,[2],inactive
CN(NC(=O)CC(=O)NN(C)C(=S)c1ccccc1)C(=S)c1ccccc1,Potency,[1],inactive
same,Potency,[2],inactive
Nc1ccn([C@@H]2C(F)=C(CO)[C@@H](O)[C@H]2O)c(=O)n1,Potency,[1],inactive
same,Potency,[2],inactive
CCNC(=O)CCC/C=C\C[C@@H]1[C@@H](/C=C/C(O)CCc2ccccc2)[C@@H](O)C[C@@H]1O (stereo partly drawn),Potency,[1],inactive
same,Potency,[2],inactive
CNc1nc(Nc2cnn([C@H]3CCN(C4COC4)C[C@@H]3F)c2Cl)ncc1C(F)(F)F,Potency,[1],inactive
same,Potency,[2],inactive
same,Potency,[3],inactive
same,Potency,[13],inactive
same,Potency,[4],2.68 µM (active)
COc1cc2c(cc1O)CCN[C@]21CS[C@@H]2c3c(OC(C)=O)c(C)c4c(c3[C@H](COC1=O)N1[C@@H]2[C@H]2c3c(cc(C)c(OC)c3O)C[C@@H]([C@@H]1O)N2C)OCO4,Potency,[1],0.0848 µM (active)
CC(=O)OC(C)OC(=O)C(C)c1ccc(-c2ccccc2)c(F)c1 (stereo not drawn),outcome,[6],inactive
same,outcome,[8],inactive
same,outcome,[9],inactive
same,outcome,[14],inactive
same,Potency,[2],inactive
same,outcome,[15],inactive
same,Potency,[4],9.77 µM (active)
CC(C)(O)CNc1nc(Nc2ccnc(C(F)(F)F)c2)nc(-c2cccc(C(F)(F)F)n2)n1,Potency,[1],inactive
same,Potency,[2],inactive
CC(C)N(C[C@H]1O[C@@H](n2cnc3c(N)ncnc32)[C@H](O)[C@@H]1O)C1CC(CCc2nc3ccc(C(C)(C)C)cc3[nH]2)C1 (stereo partly drawn),Potency,[1],inactive
same,Potency,[2],inactive
same,Potency,[3],16.9 µM (active)
same,Potency,[4],inactive
O=C(O)C[C@H](O)C[C@H](O)/C=C/c1c(C2CC2)nc2ccccc2c1-c1ccc(F)cc1,Potency,[1],inactive
same,Potency,[2],inactive
